Laboratory results reported in PubChem BioAssay (EPA / NIEHS).
Where “and” joins values, the source holds several entries; their conditions need not be identical. Equal entries are not always repeated. The source holds several records for some structures; these can differ, active in one and inactive in another. Calls of active or inactive are those of the source. How the source made its calls: active means hit-call score of the fitted dose curve at least 0.9, where 1 is the maximum; inactive means score below 0.9.

Assays:
[1] = read-out: Interleukin-6 (IL6), IL6 (gene 3569); assay: BSK_CASM3C_IL6: BioMAP Diversity Plus: CASM3C Assay for Interleukin-6 (IL6) Biomarker Activity for (AID 2283040); settings: primary human coronary artery smooth muscle cells; actives raise or lower the signal
[2] = read-out: Tissue plasminogen activator (tPA), PLAT (gene 5327); assay: BSK_BE3C_tPA: BioMAP Diversity Plus: BE3C Assay for Tissue plasminogen activator (tPA) Biomarker Activity (AID 2283041); settings: primary human bronchial epithelial cells; actives raise or lower the signal
Method in brief: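 Using human lung primary bronchial epithelial cells, tPA was measured by ELISA 24 h after dosing; data fitted relative to DMSO.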

[3] = read-out: Interleukin-8 (IL8), CXCL8 (gene 3576); assay: BSK_CASM3C_IL8: BioMAP Diversity Plus: CASM3C Assay for Interleukin-8 (IL8) Biomarker Activity (AID 2283042); settings: primary human coronary artery smooth muscle cells; actives raise or lower the signal;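 further: IL-8 protein level quantified by ELISA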
[4] = read-out: Human Leukocyte Antigen - DR isotype (HLADR), HLA-DRA (gene 3122); assay: BSK_CASM3C_HLADR: BioMAP Diversity Plus: CASM3C Assay for Human Leukocyte Antigen - DR isotype (HLADR) Biomarker Activity (AID 2283043); settings: primary human coronary artery smooth muscle cells; actives raise or lower the signal;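 further: cell-surface HLA-DR protein level quantified by ELISA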
[5] = read-out: Macrophage colony-stimulating factor (MCSF), CSF1 (gene 1435); assay: BSK_CASM3C_MCSF: BioMAP Diversity Plus: CASM3C Assay for Macrophage colony-stimulating factor (MCSF) Biomarker Activity (AID 2283044); settings: primary human coronary artery smooth muscle cells; actives raise or lower the signal;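 further: M-CSF protein amount quantified by ELISA after 24 h exposure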
[6] = read-out: Low-density lipoprotein receptor (LDLR), LDLR (gene 3949); assay: BSK_CASM3C_LDLR: BioMAP Diversity Plus: CASM3C Assay for Low-density lipoprotein receptor (LDLR) Biomarker Activity (AID 2283045); settings: primary human coronary artery smooth muscle cells; actives raise or lower the signal;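 further: LDLR protein level on the cell surface quantified by ELISA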
[7] = read-out: Monocyte Chemoattractant Protein-1 (MCP1), CCL2 (gene 6347); assay: BSK_CASM3C_MCP1: BioMAP Diversity Plus: CASM3C Assay for Monocyte Chemoattractant Protein-1 (MCP1) Biomarker Activity (AID 2283046); settings: primary human coronary artery smooth muscle cells; actives raise or lower the signal;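 further: MCP-1 level quantified by ELISA 24 h after dosing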
[8] = BSK_CASM3C_Proliferation: Cell Proliferation Assessment in the BioMAP Diversity Plus: CASM3C Assay (AID 2283047); settings: primary human coronary artery smooth muscle cells;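 further: sulforhodamine B total protein stain as relative cell number at 560 nm; sub-confluent cells exposed 48 h before staining; fitted both ways against DMSO so gain or loss of cell number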
[9] = read-out: Monokine induced gamma interferon (MIG), CXCL9 (gene 4283); assay: BSK_CASM3C_MIG: BioMAP Diversity Plus: CASM3C Assay for Monokine induced gamma interferon (MIG) Biomarker Activity (AID 2283048); settings: primary human coronary artery smooth muscle cells; actives raise or lower the signal;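 further: MIG protein level measured by ELISA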
[10] = read-out: serum amyloid A (SAA), SAA1 (gene 6288); assay: BSK_CASM3C_SAA: BioMAP Diversity Plus: CASM3C Assay for serum amyloid A (SAA) Biomarker Activity (AID 2283049); settings: primary human coronary artery smooth muscle cells; actives raise or lower the signal;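 further: SAA protein level quantified by ELISA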
[11] = BSK_CASM3C_SRB: Viability Assessment in the BioMAP Diversity Plus: CASM3C Assay (AID 2283050); settings: primary human coronary artery smooth muscle cells;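 further: total protein by SRB staining as cytotoxicity measure in parallel cultures; cells exposed to compound for 24 h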
[12] = read-out: Thrombomodulin, THBD (gene 7056); assay: BSK_CASM3C_Thrombomodulin: BioMAP Diversity Plus: CASM3C Assay for Thrombomodulin Biomarker Activity (AID 2283051); settings: primary human coronary artery smooth muscle cells; actives raise or lower the signal;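 further: thrombomodulin protein level measured by ELISA 24 h after dosing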
[13] = read-out: Tissue Factor, F3 (gene 2152); assay: BSK_CASM3C_TissueFactor: BioMAP Diversity Plus: CASM3C Assay for Tissue Factor Biomarker Activity (AID 2283052); settings: primary human coronary artery smooth muscle cells; actives raise or lower the signal;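 further: cell surface tissue factor protein level read by ELISA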
[14] = read-out: Interferon-gamma inducible Protein 10 (IP10), CXCL10 (gene 3627); assay: BSK_hDFCGF_IP10: BioMAP Diversity Plus: hDFCGF Assay for Interferon-gamma inducible Protein 10 (IP10) Biomarker Activity (AID 2283053); settings: primary human foreskin fibroblasts; actives raise or lower the signal
Method in brief: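 Chemical-treated human skin fibroblasts (primary) were sampled at 24 h for IP-10 by ELISA. Both increases and decreases relative to DMSO were scored.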

[15] = read-out: Urokinase-type plasminogen activator receptor (uPAR), PLAUR (gene 5329); assay: BSK_CASM3C_uPAR: BioMAP Diversity Plus: CASM3C Assay for Urokinase-type plasminogen activator receptor (uPAR) Biomarker Activity (AID 2283054); settings: primary human coronary artery smooth muscle cells; actives raise or lower the signal;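 further: cell-surface uPAR protein level quantified by ELISA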
[16] = read-out: Vascular cell adhesion molecule 1 (VCAM1), VCAM1 (gene 7412); assay: BSK_CASM3C_VCAM1: BioMAP Diversity Plus: CASM3C Assay for Vascular cell adhesion molecule 1 (VCAM1) Biomarker Activity (AID 2283055); settings: primary human coronary artery smooth muscle cells; actives raise or lower the signal;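 further: VCAM-1 protein level quantified by ELISA on the cells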
[17] = read-out: Collagen III, COL3A1 (gene 1281); assay: BSK_hDFCGF_CollagenIII: BioMAP Diversity Plus: hDFCGF Assay for Collagen III Biomarker Activity (AID 2283056); settings: primary human foreskin fibroblasts; actives raise or lower the signal
Method in brief: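 hDFCGF primary human dermal fibroblasts; 24 h chemical exposure; collagen III by ELISA; bidirectional curve fit vs DMSO baseline (gain or loss of signal).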

[18] = read-out: Epidermal growth factor receptor (EGFR), EGFR (gene 1956); assay: BSK_hDFCGF_EGFR: BioMAP Diversity Plus: hDFCGF Assay for Epidermal growth factor receptor (EGFR) Biomarker Activity (AID 2283057); settings: primary human foreskin fibroblasts; actives raise or lower the signal
Method in brief: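 Cell-based multiplexed assay in primary human foreskin fibroblasts. EGFR is read by ELISA 24 h after treatment and compared with DMSO controls.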

[19] = read-out: Interleukin-8 (IL8), CXCL8 (gene 3576); assay: BSK_hDFCGF_IL8: BioMAP Diversity Plus: hDFCGF Assay for Interleukin-8 (IL8) Biomarker Activity (AID 2283058); settings: primary human foreskin fibroblasts; actives raise or lower the signal
Method in brief: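 ELISA read-out of IL-8 from primary human foreskin fibroblast cultures taken 24 h after dosing; values are bidirectional fits relative to DMSO vehicle.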

[20] = BSK_hDFCGF_Proliferation: Cell Proliferation Assessment in the BioMAP Diversity Plus: hDFCGF Assay (AID 2283059); settings: primary human foreskin fibroblasts;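 further: curves fitted for both rise and fall of signal versus DMSO baseline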
Method in brief: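 Sub-confluent human foreskin fibroblast cultures receive test chemical […]. Relative cell number is quantified by sulforhodamine B staining (0.1%, after 10% TCA fixation) at 560 nm, with bidirectional fitting referenced to DMSO.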

Measured: AC50

Cc1cc(C)c(O)c(C(C)(C)C)c1
inactive: [3] | [12] | [18] | [19]
active: [1] 29.6 µM | [2] 29.6 µM | [4] 25.5 µM | [5] 22.7 µM | [6] 20 µM | [7] 24.9 µM | [8] 25.3 µM | [9] 29.3 µM | [10] 20 µM | [11] 27.2 µM | [13] 27.4 µM | [14] 35.9 µM | [15] 31.2 µM | [16] 29.5 µM | [17] 20 µM | [20] 18.8 µM

C=C(C)C(=O)OCC(F)(F)C(F)(F)C(F)(F)C(F)F
inactive: all assays above

Brc1nc2ccccc2s1
active: [20] 31.5 µM
inactive: all other assays above

O=C(Cl)C(F)(F)C(F)(F)C(F)(F)C(F)(F)C(F)(F)C(F)(F)C(F)(F)F
inactive: all assays above

CC1=CC2C3C=CC(C3)C2C1C (stereo unspecified)
active: [20] 28.2 µM
inactive: all other assays above

CN(C(=O)C(F)(F)C(F)(F)C(F)(F)F)[Si](C)(C)C
inactive: all assays above

OCC(F)(F)C(F)(F)C(F)(F)CO
inactive: all assays above

OCCCCC(F)(F)C(F)(F)C(F)(F)C(F)(F)F
inactive: all assays above

OCC(F)(F)C(F)(F)C(F)(F)C(F)(F)C(F)(F)C(F)(F)CO
inactive: all assays above

O=C(O)CCC(F)(F)C(F)(F)C(F)(F)F
inactive: all assays above

CO[Si](C)(CCC(F)(F)C(F)(F)C(F)(F)C(F)(F)C(F)(F)C(F)(F)F)OC
inactive: all assays above

Cc1ccc(O)c(-n2nc3ccccc3n2)c1
inactive: all assays above

O=S(=O)(O)CCC(F)(F)C(F)(F)C(F)(F)C(F)(F)C(F)(F)C(F)(F)C(F)(F)C(F)(F)F
inactive: all assays above

O=C(O)C(F)(F)C(F)(F)C(F)(F)OC(F)(F)F
inactive: all assays above

CCN(CC)c1ccc(C=O)cc1
active: [13] 5.46 µM
inactive: all other assays above

Cc1ccc(S(=O)(=O)C(I)I)cc1
active: [1] 2.67 µM | [2] 5.4 µM | [3] 3.52 µM | [4] 2.61 µM | [5] 2.17 µM | [7] 2.78 µM | [8] 1.37 µM | [9] 5.05 µM | [10] 0.987 µM | [11] 3.42 µM | [13] 1.97 µM | [14] 2.71 µM | [15] 2.92 µM | [16] 2.46 µM | [17] 6.27 µM | [18] 3.79 µM | [19] 3.51 µM | [20] 0.208 µM
inactive: [6] | [12]

NC(=O)C(F)(F)C(F)(F)C(F)(F)C(F)F
inactive: all assays above

C[C@]12CC[C@H]3C(=CCc4cc(O)ccc43)[C@@H]1CCC2=O
active: [6] 14.3 µM
inactive: all other assays above

CCN(CC)c1ccc2c(c1)Oc1cc(N(CC)CC)ccc1C21OC(=O)c2ccccc21
active: [16] 1.98 µM | [17] 10 µM | [20] 10.5 µM
inactive: all other assays above

O=S(=O)(Cl)C(F)(F)C(F)(F)C(F)(F)C(F)(F)C(F)(F)C(F)(F)C(F)(F)C(F)(F)F
active: [2] 48.7 µM and 48.8 µM | [20] 7.61 µM
inactive: [1] | [3] | [4] | [5] | [6] | [7] | [8] | [9] | [10] | [11] | [12] | [13] | [14] | [15] | [16] | [17] | [18] | [19] | [20]

OCC(O)CC(F)(F)C(F)(F)C(F)(F)C(F)(F)F (stereo unspecified)
inactive: all assays above

COC(F)(C(F)F)C(F)(F)F (stereo unspecified)
inactive: all assays above

O=C(F)C1(F)C(F)(F)C(F)(F)C(F)(F)C(F)(F)C1(F)F
inactive: all assays above

CC(C)(C)c1cc(CCC(=O)NCCCCCCNC(=O)CCc2cc(C(C)(C)C)c(O)c(C(C)(C)C)c2)cc(C(C)(C)C)c1O
active: [7] 0.824 µM
inactive: all other assays above

CC(C)CCCC(C)CCO (stereo unspecified)
active: [1] 32.5 µM | [2] 26 µM | [4] 32.2 µM | [5] 32.3 µM | [6] 32.1 µM | [7] 31.2 µM | [8] 30.9 µM | [9] 29.7 µM | [10] 29.6 µM | [11] 32.2 µM | [13] 29.9 µM | [15] 31.3 µM | [16] 31.9 µM | [20] 32.8 µM
inactive: [3] | [12] | [14] | [17] | [18] | [19]

NS(=O)(=O)C(F)(F)C(F)(F)C(F)(F)C(F)(F)C(F)(F)C(F)(F)F
active: [2] 49 µM and 47.5 µM | [14] 37.3 µM and 28.8 µM | [20] 50.8 µM and 50.6 µM
inactive: all other assays above
